Values joined by “and” are separate entries in the source; they are usually repeats but may differ in a detail not shown here. Equal entries are not always repeated. Active and inactive are the calls of the source.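 The calls were made as follows, unless noted: active = inhibition at or above 50% relative to wild type and mutant plate controls; inactive = inhibition below 50%.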
What was measured:
[1] = inhibitors of TNFa-induced NFkB p65 translocation, primary screen, imaging, HUVEC, MLSMR starter and 10KST1 sets (AID 438;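 active = inhibition above 20% together with a positive visual image hit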;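 also: compound added about 3h40 before a 20 min TNFalpha stimulation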;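 as to inhibition: signal is the nuclear over cytoplasmic p65 intensity ratio per well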); details: HUVEC TNFa-induced p65 nuclear translocation; cell count: measured here: nuclei count (cytotoxicity indicator), at 2.08 µM; inhibition: at 2 µM, stronger effect = higher value, 0% TNFa-plus-vehicle, 100% no-TNFa wells
[2] = reduction of polyQ htt aggregates in cells – imaging, exon1htt(103Q)mCFP cells, high-content imaging, primary screen (AID 483;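 active = visual image review flags a hit and inhibition of aggregation exceeds 20%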;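 also: compound exposure lasted 3 days before fixation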;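 as to nuclei count: percent of the per-plate median nuclei count of sample wells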); details: exon1htt(103Q)mCFP cell line, aggregate imaging, at 2 µM; inhibition of aggregation: stronger effect = higher value; nuclei count: measured here: cell count, toxicity
[3] = endothelial E-selectin expression blockers – imaging, HUVEC, immunofluorescence, MLSMR starter and 10KST1 sets, primary screen (AID 487;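 active = visually confirmed hit in the image check and inhibition above 20%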;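 as to inhibition: signal is fraction of cell area covered by stained E-selectin grains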;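 as to nuclei count: 100% = median nuclei count of all wells on the same plate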); details: HUVEC TNFalpha-induced E-selectin immunofluorescence imaging, at 2 µM; inhibition: stronger effect = higher value; nuclei count: measured here: cell number, toxicity
[4] = Primary imaging screen for DUSP6 inhibitors that restore phospho-Erk in transfected HeLa cells, chemical complementation (AID 609;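 active = compounds giving at least 50% inhibition in the cell-based MKP-3 phosphatase rescue imaging test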;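 as to inhibition: phospho-Erk level distribution per well compared with pooled transfected vehicle control wells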); details: HeLa MKP-3 transfected, phospho-Erk imaging KS statistic, at 10 µM, cells stimulated with TPA for 15 min
[5] = target: Dual specificity protein phosphatase 6 (Homo sapiens) (UniProt Q16828); test: as above; details: HeLa MKP-3 transfected, phospho-Erk imaging KS statistic; at 10 µM; stronger effect = higher value; cells stimulated with TPA for 15 min
Sequence of Dual specificity protein phosphatase 6 (Homo sapiens) (Q16828 whole entry, looked up): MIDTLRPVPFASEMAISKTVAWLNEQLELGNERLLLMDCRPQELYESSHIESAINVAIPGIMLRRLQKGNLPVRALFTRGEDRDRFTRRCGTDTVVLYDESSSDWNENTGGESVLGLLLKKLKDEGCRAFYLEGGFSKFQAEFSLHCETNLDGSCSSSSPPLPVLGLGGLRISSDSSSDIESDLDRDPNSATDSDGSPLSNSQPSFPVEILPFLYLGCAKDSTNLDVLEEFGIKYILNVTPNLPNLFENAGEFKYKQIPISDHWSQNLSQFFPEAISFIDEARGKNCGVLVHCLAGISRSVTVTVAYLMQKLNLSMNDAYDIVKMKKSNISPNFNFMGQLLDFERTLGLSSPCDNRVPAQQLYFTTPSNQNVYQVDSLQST

[6] = target: Voltage-gated potassium channel subunit beta-2 (Rattus norvegicus) (UniProt P62483); test: inhibitors of rat Kvbeta2 reductase activity – biochemical, NADPH fluorescence, primary screen (AID 622;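 active = fluorescence slope higher than the sample average by over 3 SD, cut at about -0.22 in these data, passing the limit was not always enough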;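 also: slope of raw intensity against log time taken from 70 to 1610 s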); details: recombinant KvBeta, 4-cyanobenzaldehyde reduction, at 10 µM, stronger effect = higher value
Sequence of Voltage-gated potassium channel subunit beta-2 (Rattus norvegicus) (P62483 whole entry, looked up): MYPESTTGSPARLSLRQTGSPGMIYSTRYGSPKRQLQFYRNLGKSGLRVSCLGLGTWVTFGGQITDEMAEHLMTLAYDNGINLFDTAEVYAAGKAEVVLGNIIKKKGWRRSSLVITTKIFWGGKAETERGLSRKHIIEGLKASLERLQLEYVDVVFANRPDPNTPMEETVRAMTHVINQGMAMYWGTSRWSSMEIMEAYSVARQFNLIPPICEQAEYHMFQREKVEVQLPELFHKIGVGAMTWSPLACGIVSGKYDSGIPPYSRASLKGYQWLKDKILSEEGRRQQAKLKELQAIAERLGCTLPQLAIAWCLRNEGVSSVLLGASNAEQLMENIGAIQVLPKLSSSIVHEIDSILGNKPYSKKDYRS

[7] = target: Voltage-gated potassium channel subunit beta-2 (Rattus norvegicus) (UniProt P62483); test: enhancers of rat Kvbeta2 NADPH turnover – biochemical, NADPH fluorescence, primary screen (AID 623;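 active = NADPH fluorescence slope more negative than the mean of all samples by about 3 SD, 99.7% confidence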;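 also: fluorescence intensity change per second fitted from 20 to 320 s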); details: Recombinant KvBeta, NADPH fluorescence decrease slope, 10 min; at 10 µM; stronger effect = lower value
[8] = target: Alpha-2C adrenergic receptor (Homo sapiens) (UniProt P18825); test: compounds altering alpha2C-coupled GIRK flux – cell-based, HEK293 alpha2C/GIRK1/2, thallium flux, primary screen (AID 624;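 active = fluorescence slope after compound addition differing from the mean of all screened samples at 99.7% confidence, in either direction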;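 also: slope of fluorescence ratio to pre-addition baseline per second over 15 to 24 s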); details: thallium flux BTC fluorescence, at 10 µM, actives lie on both sides
Sequence of Alpha-2C adrenergic receptor (Homo sapiens) (P18825 whole entry, looked up): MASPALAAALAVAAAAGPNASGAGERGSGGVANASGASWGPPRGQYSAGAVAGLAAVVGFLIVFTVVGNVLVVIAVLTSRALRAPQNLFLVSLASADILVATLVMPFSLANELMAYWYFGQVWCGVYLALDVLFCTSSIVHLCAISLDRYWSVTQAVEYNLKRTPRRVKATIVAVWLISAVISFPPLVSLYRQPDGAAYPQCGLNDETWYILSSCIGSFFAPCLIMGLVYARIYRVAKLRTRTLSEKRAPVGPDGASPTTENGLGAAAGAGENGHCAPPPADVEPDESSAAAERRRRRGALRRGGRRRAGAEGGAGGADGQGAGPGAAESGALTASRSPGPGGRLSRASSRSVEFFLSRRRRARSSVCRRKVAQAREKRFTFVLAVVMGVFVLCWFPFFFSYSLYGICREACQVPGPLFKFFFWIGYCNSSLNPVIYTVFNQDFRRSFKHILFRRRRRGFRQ

[9] = inhibitors of larval lipid processing in zebrafish, primary screen, whole organism, PED6 fluorescence, gall bladder and intestine (AID 686;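 active = a full or partial loss of lipid-probe fluorescence in the fish gall bladder, intestine or both, judged by eye; inactive = no fluorescence loss, or compound toxic to the fish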;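 also: larvae 5 to 7 days old with five fish per well; signal comes from phospholipase A2 cleavage of quenched PED6 carried via bile; overnight exposure to compound and PED6 before scoring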); details: Zebrafish larvae PED6 lipid processing, fluorescence scoring; screened at 20 µM (by protocol)
[10] = loss of swimming-algae plug formation – whole organism, Chlamydomonas reinhardtii, WT vs cilia-less mutant, absorbance, 96-well, primary screen (AID 463189); details: Chlamydomonas reinhardtii gravitaxis, OD600 absorbance, 2 days; at 10 µM; stronger effect = higher value;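 also: 0% = wild type cc124 cells in DMSO and 100% = ciliumless bld1 mutant cells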
[11] = blockers of RIG-like receptor reporter activation – cell-based, Sendai virus stimulus, luciferase, 10K MLSCN set, TLR/RLR signaling modifier project, primary screen (AID 602276;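 active = inhibition at or above 50% at 10 µM; inactive = inhibition below 50%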;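 also: firefly luciferase from ISG56 promoter only with Renilla not read in this screen; 0% = Sendai virus plus DMSO and 100% = medium plus DMSO without virus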); details: HEK293 RL24 IRF3 luciferase reporter, at 10 µM, stronger effect = higher value
[12] = TLR3 IRF3 reporter activation blockers – cell-based, poly I:C stimulus, luciferase, 10K MLSCN set, primary screen (AID 602277;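 active = inhibition of the reporter signal at or above 50%; inactive = inhibition below 50%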); details: HEK293-TLR3 RL24 IRF3 luciferase reporter, at 10 µM, stronger effect = higher value
[13] = target: Muscarinic acetylcholine receptor M4 (Homo sapiens) (UniProt P08173); test: M4-linked GIRK flux change, two-sided – cell-based, HEK293 M4/GIRK, thallium flux, BTC-AM, M4 allosteric agonist project, primary screen (AID 625;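 active = fluorescence slope after compound addition differing from the mean of all tested samples at 99.7% confidence, mostly higher but some lower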;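 also: thallium influx through GIRK channels coupled to M4 in HEK293 cells with BTC-AM dye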); details: at 10 µM, actives lie on both sides
Sequence of Muscarinic acetylcholine receptor M4 (Homo sapiens) (P08173 whole entry, looked up): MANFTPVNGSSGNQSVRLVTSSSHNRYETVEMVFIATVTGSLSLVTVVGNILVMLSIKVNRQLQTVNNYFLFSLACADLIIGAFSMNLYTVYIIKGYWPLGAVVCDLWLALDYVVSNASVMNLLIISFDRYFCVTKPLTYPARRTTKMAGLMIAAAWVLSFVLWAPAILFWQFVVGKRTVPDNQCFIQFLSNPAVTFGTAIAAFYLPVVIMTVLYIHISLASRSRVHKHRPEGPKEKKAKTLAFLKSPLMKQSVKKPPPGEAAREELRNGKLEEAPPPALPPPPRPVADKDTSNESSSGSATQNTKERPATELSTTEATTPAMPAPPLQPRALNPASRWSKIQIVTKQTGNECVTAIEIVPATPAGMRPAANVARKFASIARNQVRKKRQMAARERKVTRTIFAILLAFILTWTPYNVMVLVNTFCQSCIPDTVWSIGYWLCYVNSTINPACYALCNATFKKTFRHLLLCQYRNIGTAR

[14] = measured here: cell density z-score
[15] = measured here: nuclear c-Myc green intensity z-score
[16] = measured here: nuclear pErk red intensity z-score, stronger effect = higher value

SMILES	cell count [1]	inhibition [1]	inhibition of aggregation [2]	nuclei count [2]	inhibition [3]	nuclei count [3]	z-score [4, 14]	z-score [4, 15]	z-score [4, 16]	inhibition [5]	fluorescence slope [6]	NADPH fluorescence slope [7]	slope [8]	outcome [9]	inhibition [10]	inhibition [11]	inhibition [12]	fluorescence slope [13]
CNC[C@H](O)c1cccc(O)c1	561	0.6% (inactive)	1.2% (inactive)	89.3%	-73.1% (inactive)	117%	0.304	0.128	-0.803	14.6% (inactive)	-0.468 (inactive)	-5e-05 (inactive)	0.00773 (inactive)	inactive	-10.5% (inactive) and 0.836% (inactive)	11.5% (inactive)	41.6% (inactive)	–
CC(NCCc1ccc(O)cc1)C(O)c1ccc(O)cc1 (stereo unspecified)	713	-4.6% (inactive)	-2.5% (inactive)	107%	-109% (inactive)	123%	0.779	0.516	-1.29	1.48% (inactive)	-0.474 (inactive)	-9.7e-05 (inactive)	0.00504 (inactive)	inactive	4.91% (inactive)	7.45% (inactive)	39.2% (inactive)	–
Cc1cc(C)n(-c2nnc(C)n2/N=C/c2ccco2)n1	609	-8.3% (inactive)	-21.9% (inactive)	106%	-232% (inactive)	159%	1.68	-0.585	0.108	20.2% (inactive)	-0.501 (inactive)	-5.1e-05 (inactive)	0.00494 (inactive)	inactive	17.4% (inactive)	17.4% (inactive)	24% (inactive)	–
CCOC(=O)c1c(C(F)(F)C(F)(F)C(F)(F)C(F)(F)F)n[nH]c1C	532	-3.7% (inactive)	10.3% (inactive)	97.3%	-78.6% (inactive)	128%	-0.312	0.0825	-0.449	11.3% (inactive)	-0.521 (inactive)	-9.8e-05 (inactive)	0.00424 (inactive)	inactive	17.6% (inactive)	17.2% (inactive)	24.6% (inactive)	–
C=C1[C@@H](C)C2[C@H](Cc3ccccc3)NC(=O)[C@]23OC(=O)CC[C@H](O)CCC[C@H](C)C/C=C/[C@H]3[C@@H]1O (stereo partly specified)	573	-22.6% (inactive)	25.7% (inactive)	42.3%	-47.4% (inactive)	104%	-1.85	0.937	1.72	5.42% (inactive)	-0.464 (inactive)	-6.3e-05 (inactive)	0.00486 (inactive)	inactive	-3.13% (inactive)	7.56% (inactive)	45.8% (inactive)	–
CC1(C)S[C@@H]2[C@H](NC(=O)C(C(=O)O)c3ccccc3)C(=O)N2[C@H]1C(=O)O (stereo partly specified)	588	-12.5% (inactive)	-7.6% (inactive)	99.1%	-51.3% (inactive)	138%	0.424	0.193	-0.471	13.3% (inactive)	-0.487 (inactive)	-2.7e-05 (inactive)	0.00471 (inactive)	inactive	37.9% (inactive)	-4.51% (inactive)	13% (inactive)	–
CCN(CCCc1ccccc1)CCCc1ccccc1	633	-10.9% (inactive)	-6.3% (inactive)	95.6%	-92.8% (inactive)	132%	-0.00243	0.557	-0.117	9.37% (inactive)	-0.514 (inactive)	-3.6e-06 (inactive)	0.00419 (inactive)	inactive	128% (active)	16.6% (inactive)	29.6% (inactive)	–
CCCCOc1ccc(C(=O)Nc2ccc(N3CCN(C(C)=O)CC3)cc2)cc1	490	-7.3% (inactive)	0.5% (inactive)	104%	-28.4% (inactive)	141%	1.4	-2.16	0.274	5.95% (inactive)	-0.265 (inactive)	1.1e-05 (inactive)	0.00636 (inactive)	inactive	3.64% (inactive)	6.98% (inactive)	2.99% (inactive)	0.00551 (inactive)
CCC1(c2ccccc2)C(=O)NCNC1=O	647	3.5% (inactive)	-10.2% (inactive)	103%	-70% (inactive)	129%	-0.87	2.71	-0.522	5.79% (inactive)	-0.469 (inactive)	-8.7e-06 (inactive)	0.00482 (inactive)	inactive	-4.31% (inactive) and 28.8% (inactive)	17% (inactive)	30.6% (inactive)	–
COC(=O)c1ccc(-c2sc3nc(N4CCOCC4)c4c(c3c2N)CCCC4)o1	683	-7.7% (inactive)	-43% (inactive)	103%	18.1% (inactive)	126%	-0.0797	0.0278	1.68	14.4% (inactive)	-0.000813 (inactive)	0 (inactive)	0.0101 (inactive)	inactive	-6.82% (inactive)	13% (inactive)	-14.5% (inactive)	–
